Bioassay records from PubChem.
This is a sample that favours compounds with a hit; in the whole collection about 6.5% have one here.
VACV mCherry inh = inhibitors of vaccinia virus infection (mCherry reporter signal); Vaccinia virus mCherry reporter infection, fluorescence; Potency, µM (doses to about 36.5 µM), for the others: at the highest dose activity change, negative = inhibition, actives largely listed as inhibitors; actives 0.63% (n = 310,000); AID 720579; calls by dose curve; tested in A549 cells; note: potency is the fitted concentration of half-maximal effect; nearly all actives have a fitted effect of over 35% in size
LASV entry inh = Lassa virus entry inhibition | Lassa virus pseudotype entry inhibition, cell reporter | Potency, µM (top dose mostly 37.9 µM), for the others: top-dose activity change, negative = inhibition, actives largely listed as inhibitors | actives 1.2% (n = 300,000); calls by dose curve; tested in HEK293 cells; note: potency is the fitted concentration of half-maximal effect; nearly all actives have a fitted effect of over 50% in size
VACV Venus inh = vaccinia inhibition (Venus reporter) | Potency, µM (top dose mostly 36.5 µM), for inactives: top-dose activity change, negative = inhibition, actives largely listed as inhibitors | Vaccinia virus Venus reporter expression, fluorescence | actives 0.46% (n = 330,000); calls by dose curve; tested in A549 cells; note: potency is the fitted concentration of half-maximal effect; nearly all actives have a fitted effect of over 30% in size
FMDV inh = foot and mouth disease virus antiviral activity | actives 1.2% (n = 410,000) | FMDV antiviral cell-based qHTS | Potency, µM (top dose mostly 57.9 µM), without a hit: top-dose activity change, negative = inhibition, most hits filed as inhibitors; calls by dose curve; tested in HEK293T cells; note: read-out not given here; potency is the fitted concentration of half-maximal effect; nearly all actives have a fitted effect of over 45% in size
Marburg entry inh = inhibitors of Marburg virus binding or cell entry. Marburg virus pseudotyped entry inhibition, cell reporter. Potency, µM (series often up to 37.8 µM), for inactives: at the top dose activity change, negative = inhibition, actives largely listed as inhibitors. actives 1.8% (n = 300,000). AID 540276; calls by dose curve; tested in HEK293 cells; note: potency is the fitted concentration of half-maximal effect
HCMV inh = blocks human cytomegalovirus replication; HFF cells, HCMV-luciferase reporter, 72 h; active compounds read low; activity change, negative = inhibition, % at 57.5 µM; actives 4.5% (n = 410,000); in the data active = activity change below about -60%; inconclusive = no clear call, values can overlap the other calls; inactive = above about -39%
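Inhibition of viral replication was scored as loss of reporter luminescence in HFFs infected with HCMV-luciferase (MOI 1 PFU/cell) for 72 h; compounds tested at 2 doses, normalized to buffer and Salinomycin controls.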
* = called active by the depositor; i = inactive; u = inconclusive; x = no result given; [ ] = dose if it differs, or a comment. % is set by controls: 0 for no effect and ±100 for the full control effect.

SMILES	VACV mCherry inh	LASV entry inh	VACV Venus inh	FMDV inh	Marburg entry inh	HCMV inh
CSc1nc(C)cc(OCC(=O)N/N=C/c2ccccc2O)n1	11.2µM*	u	u	u	2.82µM*	u
O=C(O)c1ccc(/C=N/Nc2cccc(C(F)(F)F)c2)cc1	-6.7%	x	-5.1%	11.6%	-19.1%[46.1 µM]	20.8
Cc1cc(C)c(CSc2nnc(C)n3c2cc2occc23)c(C)c1	-18.4%	2.9%[46.1 µM]	-19.5%	-4.4%	x	-8.8
O=C(N[C@@H]1CC[C@@H](CCn2cc(-c3ccccc3)nn2)O[C@@H]1CO)c1cnccn1	2.8%	x	-5.4%	-13.6%	x	-70.4*
CC(C)(C)OC(=O)NCc1ccc(CNC(=O)c2nc[nH]c2C(=O)N2CCN(C(=O)OC(C)(C)C)CC2)cc1	i	x	-22.5%	20µM*	x	-28.1
Cc1cc(C2=NNC(=NC3CC3)SC2)c(C)n1-c1ccccc1F	x	0.13µM*	x	0.01µM*	0.13µM*	-96.8*
CC(=O)Nc1ccc(S(=O)(=O)Nc2ccccn2)cc1	-11.7%	-2.4%	-8.5%	-11.4%	17.3%[46.1 µM]	30.3
COc1ccccc1N1CCN(c2ncnc3c2nc2n3CCCC2)CC1	-15.5%	-22.4%[46.1 µM]	-15.2%	u	-22.3%[46.1 µM]	-25.0
CCOC(=O)c1sc(N(Cc2ccccc2)C(=O)CCl)nc1C	-21.3%	18.3µM*	-12.4%	u	u	-24.6
CCOC(=O)C1=C[C@@H](C(C)(C)C)N(S(=O)(=O)c2ccccc2C)[C@H]1c1ccc(Cl)cc1	4.1%	x	0.4%	u	x	-76.7*
CCn1c(-c2ccccc2F)nc2cc(C(=O)NCC3CCOCC3)cc(NC(C)=O)c21	-11.7%	x	-2.4%	-7.2%	x	x
Cc1n[nH]c(C)c1CCc1nc2c3ccccc3nc(SCC(=O)Nc3ccccc3F)n2n1	u	-15.1%	u	-11.7%	u	-72.7*
COc1cccc2cc(-c3nc(-c4ccccc4F)no3)c(=O)oc12	-11.8%	u	0.9%	u	x	-32.7
COCc1cc(=O)[nH]c(Nc2nc3ccccc3o2)n1	-24.8%	u	-24.7%	-13.1%	u	16.0
COc1ccc(Nc2nc(S(=O)(=O)c3ccc(C)cc3)c(Cl)s2)cc1	u	-0.4%[46.1 µM]	u	u	u	-94.1*
c1ccc(N2CCN(c3ncnc4c3nc3n4CCCC3)CC2)cc1	-28.6%	u	u	14.1µM*	x	-68.2*
Cc1ccc2cccc(NS(=O)(=O)c3ccccc3)c2n1	-4.5%	u	-15.7%	u	1.41µM*	-80.0*
Cc1ccc([N+](=O)[O-])cc1N=Nc1c(C)[nH]n(C(N)=S)c1=O	x	x	x	7.6%	x	14.6
COc1cc(OC)cc(C(=O)NN(CCC#N)C2=NS(=O)(=O)c3ccccc32)c1	-5.5%	1.2%	-7.5%	-6.2%	10.2%	9.1
CCCOc1cccc([C@H]2/C(=C(/O)c3ccc(F)cc3)C(=O)C(=O)N2CCN(C)C)c1	x	x	x	x	-1.1%[46.1 µM]	x
O=C(O)c1cccc(NC(=O)c2cccc(NC(=O)C3CCCO3)c2)c1 (centres undefined)	-11.9%	-25.9%	-5.2%	u	-20.8%	63.0
CCOC(=O)C1CCCN(C(=O)c2cccc(S(=O)(=O)N(C)c3c(C)n(C)n(-c4ccccc4)c3=O)c2)C1 (centres undefined)	-5.4%	16.9%	-17.5%	-7.8%	19.0%	-98.6*
C=CCN(C(=O)CSc1nc2c(sc3ccccc32)c(=O)n1CCN(CC)CC)c1ccccc1	-27.6%	u	u	u	u	-67.0*
CCN1C(=O)C(C(=O)Nc2ccc(OC)cc2)C2CC1(C)Oc1ccccc12 (centres undefined)	-4.5%	16.0%	-16.8%	-20.9%	-13.2%	18.6
CCOc1ccc(NC(=O)C(=O)NCC(c2cccnc2)N2CCc3ccccc32)cc1 (centres undefined)	-27.9%	-3.4%[46.1 µM]	-29.8%	11.2µM*	x	-65.6*
SMILES	VACV mCherry inh	LASV entry inh	VACV Venus inh	FMDV inh	Marburg entry inh	HCMV inh
Cc1ccc(Nc2nc(N)nc(CN3CCN(c4ccccc4)CC3)n2)cc1Cl	x	-26.0%	x	-8.6%	-41.9%	2.4
COc1ccc(N2C(=O)C(OC(C)=O)C2c2ccc(C)cc2)cc1 (centres undefined)	-11.0%	-23.8%	-6.2%	9.3%	-6.2%	-63.8*
O=C(N/N=C/c1ccccc1F)c1csc2c1CCCC2	i	11.2µM*	-19.8%	1.2%	9.6%	41.4
COC(=O)CC=C1c2ccccc2C[C@H](OC)[C@@H]1C	x	x	x	x	-1.1%[14.2 µM]	x
O=C(NCc1ccccn1)c1cnn(-c2nccc(-c3cccs3)n2)c1C1CC1	i	x	-24.7%	-4.7%	x	x
COc1ccc(S(=O)(=O)N2CCN(CCCOc3ccc(F)cc3)CC2)cc1OC	-9.0%	u	-22.8%	u	10µM*	u
CCn1c(-c2ccccc2)c(C(=O)CCl)c2ccccc21	-15.5%	x	-18.3%	17.8µM*	x	-99.6*
Cc1ccc(Cc2c(C)nc3nc(SCC(=O)NC4CCC(C)CC4)nn3c2C)cc1 (centres undefined)	-5.9%	u	-8.1%	-8.9%	x	-18.8
COCCNCc1nc2sc(C)c(-c3ccccc3)c2c(=O)[nH]1	i	-9.0%	-5.5%	-10.1%	-1.9%	-101.4*
C=CC[n+]1ccc(/C=C2\C=Cc3cc(C)ccc3N2CC)c2ccccc21	x	x	x	35.5µM*	x	x
Cc1ccc(CNC(=O)C(=O)NCC(c2cccs2)S(=O)(=O)c2cccs2)cc1 (centres undefined)	-20.0%	u	-13.1%	-28.4%	x	0.8
CCCC[C@@H]1C[C@H]1C(=O)Nc1ccc(OC)c(OC)c1	x	x	x	x	1.4%	x
Cc1cc(Cl)ccc1OCC(=O)NC(=S)Nc1ccccc1N1CCOCC1	-0.8%	u	-7.8%	9.6%	-0.6%	63.2
CN1CCCC(CNC(=O)c2cnn(-c3nccc(-c4cccs4)n3)c2C2CC2)C1 (centres undefined)	-12.0%	x	-0.8%	-15.3%	x	x
CCOc1ccc(C(C)=O)cc1CN1C(=O)NC2(CCCCCC2)C1=O	-1.0%	9.0%[46.1 µM]	0.0%	3.4%	u	-4.2
COc1ccc(C(C(=O)NC2CCCCC2)N(C(=O)CCl)c2cccc(Cl)c2)cc1 (centres undefined)	u	3.55µM*	u	25.1µM*	u	-99.0*
COc1ccc(C(=O)Nc2nnc(SCC(=O)NCc3ccco3)s2)cc1OC	-14.3%	u	-11.5%	-12.0%	8.7%	24.0
O=C(c1ccc(Cn2c(=O)[nH]c3ccccc3c2=O)cc1)N1CCN(c2ccccn2)CC1	-13.9%	-7.4%	-20.1%	0.0%	10.2%	9.9
COc1cccc(CNC(=O)COC(=O)c2nc(Cl)c(Cl)c(Cl)c2Cl)c1	u	u	u	u	u	0.0
N#C/C(=N\Nc1cccc(Cl)c1)C(=O)c1ccccc1	x	u	x	18.5%	u	-86.7*
Cc1c(C(=O)Nc2cccc(C(F)(F)F)c2)oc2ccc(S(=O)(=O)N3CCOCC3)cc12	x	-6.4%	x	u	-28.6%	-2.2
O=C(Nc1ccc(Cl)cc1)Nc1ccc(N2CCCC2)c(S(=O)(=O)Nc2ccccc2Cl)c1	u	5.01µM*	u	-8.9%	1.58µM*	-99.4*
NC1(C(=O)O)CSSC1	u	u	u	-0.8%	u	-79.8*
COc1cccc(CNC(=O)c2c(OC)cc(=O)n3c2CCN(C(=O)C2CC=CCC2)CC3)c1 (centres undefined)	-16.0%	x	-9.8%	1.6%	x	x
